The values that follow come from PubChem BioAssay (EPA / NIEHS).

Each structure is given as a SMILES string. The source made the active and inactive calls. The calls were made as follows: active = hit-call score of the fitted dose curve at least 0.9, where 1 is the maximum; inactive = score below 0.9.

Test [1] can be described thus: ATG_CRE_CIS: Attagene CIS-FACTORIAL HepG2 Assay for human cAMP Responsive Element (CRE) binding protein 3 (AID 2282926). The settings on record: HepG2 CRE cis-reporter, Attagene multiplexed mRNA; actives raise or lower the signal. In short, it runs like this: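 Capillary electrophoresis of 6-FAM-labelled, HpaI-digested PCR products quantified reporter transcripts. These came from HepG2 transiently transfected with cis-element reporters and exposed to test chemicals for 24 hours, with DMSO defining baseline activity.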

Test [2] deals with CCAAT/enhancer-binding protein beta (Homo sapiens) (UniProt P17676). In words: ATG_C_EBP_CIS: Attagene CIS-FACTORIAL HepG2 Assay for human CCAAT/Enhancer Binding Protein (C/EBP) beta (AID 2282927). The note with it: HepG2 Attagene cis-factorial transcription factor reporter; actives raise or lower the signal. An outline of the steps: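 Following a 24 h incubation with test chemical, transfected HepG2 cells yielded RNA whose reporter transcripts were quantified by RT-PCR and fluorescent capillary electrophoresis, with DMSO serving as baseline for bidirectional fitting.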

The nature of test [3]: ATG_CMV_CIS: Attagene CIS-FACTORIAL HepG2 Assay for human CMV (Internal Marker) (AID 2282928).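 Also: endpoint acts as a background internal control marker rather than a target.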 The note with it: HepG2 CMV promoter reporter, transcription factor profiling; actives raise or lower the signal. In short, it runs like this: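 Fluorescence intensity of RT-PCR-derived reporter fragments, resolved by capillary electrophoresis, gives the signal. HepG2 liver cells bearing transfected cis-element reporters were treated 24 h; activity in either direction was fit relative to DMSO-treated controls.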

Test [4] in a line: ATG_DR4_LXR_CIS: Attagene CIS-FACTORIAL HepG2 Assay for human Liver X Receptor (LXR), DR4 submotif (AID 2282929). The note with it: HepG2 Attagene DR4 cis-reporter, mRNA transcription; actives raise or lower the signal. An outline of the steps: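 Cells were transfected with multiple reporter transcription units, exposed to chemicals for 24 hours, then lysed for RNA. Reporter mRNA induction was measured by RT-PCR with capillary electrophoresis detection and fitted in both directions relative to DMSO.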

Test [5] is described as follows: ATG_AP_1_CIS: Attagene CIS-FACTORIAL HepG2 Assay for human Activator Protein 1 (AP-1) (AID 2282931). The settings on record: HepG2 Attagene cis-factorial AP-1 reporter mRNA; actives raise or lower the signal. In short, it runs like this: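 Endogenous transcription-factor activity in human HepG2 liver cells is read through a cis-promoter reporter transcript, sampled 24 h after dosing. Detection uses RT-PCR with capillary electrophoresis; values come from bidirectional fitting relative to DMSO.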

Test [6] in a line: ATG_AP_2_CIS: Attagene CIS-FACTORIAL HepG2 Assay for human Activator Protein 2 (AP-2) (AID 2282932). The settings on record: HepG2 AP-2 cis-reporter, Attagene transcription factor profiling; actives raise or lower the signal. In short, it runs like this: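 Cells (HepG2) transfected with promoter-driven reporter constructs, treated 24 h. Total RNA reverse-transcribed, reporter cDNA PCR-amplified, FAM-labelled by primer extension, digested, resolved by capillary electrophoresis. Activity fitted both directions versus DMSO.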

A short description of test [7]: ATG_BRE_CIS: Attagene CIS-FACTORIAL HepG2 Assay for human Bone Morphogenetic Protein (BMP) Response Element (BRE) (AID 2282933). The settings on record: HepG2 BMP response element reporter, Attagene transcription factor profiling; actives raise or lower the signal. An outline of the steps:
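HepG2 cells transiently transfected with CIS reporter units (endogenous TF activity, BMP response element), dosed 24 h. Reporter mRNA quantified by RT-PCR, fluorescent labelling and capillary electrophoresis; bidirectional fit vs DMSO baseline.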

Test [8] addresses Transcription factor E2F1 (Homo sapiens) (UniProt Q01094). Nature of the test: ATG_E2F_CIS: Attagene CIS-FACTORIAL HepG2 Assay for human E2F Transcription Factor 1 (AID 2282935). The settings on record: HepG2 Attagene cis-reporter, E2F reporter RNA transcripts; actives raise or lower the signal. An outline of the steps:
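First, HepG2 cells were transfected with reporter transcription units. Next, they were dosed for 24 h. Then RNA was isolated, converted to cDNA, PCR-amplified, FAM-labeled, HpaI-digested and analyzed by capillary electrophoresis.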

Test [9] is described as follows: ATG_E_Box_CIS: Attagene CIS-FACTORIAL HepG2 Assay for human Enhancer Box (E-box) (AID 2282936). The settings on record: HepG2 E-box cis-reporter transcription, actives raise or lower the signal. An outline of the steps: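 Endogenous transcription factor activity was sensed in human HepG2 liver cells through transfected cis-promoter reporter units. After 24 h of dosing, total RNA was reverse-transcribed and reporter cDNA resolved by capillary electrophoresis.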

Test [10] can be described thus: ATG_M_61_CIS: Attagene CIS-FACTORIAL HepG2 Assay for M61 Transcription Factor (Internal Marker) (AID 2282937). The note with it: HepG2 Attagene CIS-FACTORIAL M61 internal marker reporter; actives raise or lower the signal. An outline of the steps: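 Cells were transfected with reporter units under cis-regulatory promoters, treated with chemicals for 24 h, then lysed for RNA. Reporter transcripts were quantified by RT-PCR and capillary electrophoresis, and activity was fitted bidirectionally against DMSO.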

A short description of test [11]: ATG_EGR_CIS: Attagene CIS-FACTORIAL HepG2 Assay for human Early Growth Response 1 (EGR1) (AID 2282938). The note with it: HepG2 Attagene CIS-FACTORIAL EGR reporter mRNA; actives raise or lower the signal. An outline of the steps:
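Endogenous TF activity in HepG2 liver cells was gauged through cis-promoter reporter constructs transiently transfected. After 24 h dosing, reporter mRNA was quantified by RT-PCR and capillary electrophoresis, and curves fitted in both directions versus DMSO.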

Test [12] can be described thus: ATG_Ets_CIS: Attagene CIS-FACTORIAL HepG2 Assay for human Erythroblast Transformation Specific (ETS) (AID 2282941). The note with it: HepG2 ETS cis-reporter transcription, actives raise or lower the signal. In short, it runs like this:
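Multiplexed reporter transcript profiling: HepG2, 24 h treatment, total RNA to cDNA, PCR, 6-FAM labelling, HpaI cut, capillary electrophoresis. Gain- or loss-of-signal fitted against DMSO.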

Test [13] is described as follows: ATG_FoxO_CIS: Attagene CIS-FACTORIAL HepG2 Assay for human Forkhead box O (FoxO) (AID 2282943). The settings on record: HepG2 Attagene cis-reporter, FoxO element, mRNA; actives raise or lower the signal. An outline of the steps: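 Values reflect reporter mRNA induction or loss in HepG2 cells 24 h post-dosing, fitted bidirectionally with DMSO as negative control and baseline. Detection used RT-PCR and fluorescence capillary electrophoresis.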

Test [14] in a line: ATG_GATA_CIS: Attagene CIS-FACTORIAL HepG2 Assay for human GATA Binding Protein (AID 2282944). The settings on record: HepG2 GATA cis-element reporter, Attagene multiplex mRNA; actives raise or lower the signal. In short, it runs like this:
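HepG2 cells transiently transfected with multiplexed cis-element reporter units measure endogenous GATA activity; after 24 h compound exposure, reporter mRNA quantified by RT-PCR and capillary electrophoresis. Changes fitted in both directions vs DMSO.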

A short description of test [15]: ATG_GLI_CIS: Attagene CIS-FACTORIAL HepG2 Assay for human Zinc Finger Protein GLI1 (AID 2282945). The note with it: HepG2, Attagene cis-factorial reporter mRNA, GLI element; actives raise or lower the signal. In short, it runs like this:
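HepG2 cells transiently transfected with cis-promoter multiplexed reporter units report endogenous transcription factor activity. After 24 h chemical exposure, reporter mRNA was quantified by RT-PCR, 6-FAM labelling, HpaI digestion and capillary electrophoresis, with bidirectional fitting against DMSO.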

The nature of test [16]: ATG_ISRE_CIS: Attagene CIS-FACTORIAL HepG2 Assay for human Interferon Regulatory Factor 1 (IRF1) binding to an Interferon-Stimulated Response Element (ISRE) (AID 2282948). The settings on record: HepG2 ISRE cis-reporter (Attagene), mRNA transcription readout; actives raise or lower the signal. An outline of the steps:
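Signal reflects induction or loss of ISRE-linked reporter mRNA in transiently transfected HepG2 cells after a 24 h treatment, detected by fluorescent RT-PCR fragments on capillary electrophoresis and normalised to DMSO.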

Test [17] can be described thus: ATG_M_32_CIS: Attagene CIS-FACTORIAL HepG2 Assay for M32 Transcription Factor (Internal Marker) (AID 2282949).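 Also: background control marker of the multiplexed CIS panel rather than a real target.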 The settings on record: HepG2 Attagene cis-factorial M32 reporter, mRNA; actives raise or lower the signal. In short, it runs like this:
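HepG2 human liver cells transiently transfected with cis-promoter-driven multiple reporter transcription units, dosed 24 h. Reporter mRNA quantified by RT-PCR, FAM-labelled primer extension, HpaI digest and capillary electrophoresis; bidirectional fit versus DMSO baseline.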

The nature of test [18]: ATG_M_06_CIS: Attagene CIS-FACTORIAL HepG2 Assay for M06 Transcription Factor (Internal Marker) (AID 2282950). The settings on record: HepG2 Attagene CIS-FACTORIAL M06 internal marker reporter; actives raise or lower the signal. An outline of the steps: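 Internal background marker within multiplexed cis-reporter HepG2 system. Cells transiently transfected, dosed 24 h; reporter mRNA measured by RT-PCR, HpaI digestion and capillary electrophoresis. Bidirectional fit relative to DMSO.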

The target of test [19] is Paired box protein Pax-6 (Homo sapiens) (UniProt P26367). In words: ATG_Pax6_CIS: Attagene CIS-FACTORIAL HepG2 Assay for human Paired Box 6 (PAX6) (AID 2282956). The note with it: HepG2 CIS-FACTORIAL PAX6 reporter transcription, RNA readout; actives raise or lower the signal. In short, it runs like this:
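Values derive from bidirectional curve fitting of reporter mRNA signal relative to DMSO. HepG2 cells bearing transfected cis-regulated MRTUs were exposed for 24 h; transcripts were read by RT-PCR and capillary electrophoresis.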

Test [20] is described as follows: ATG_PXRE_CIS: Attagene CIS-FACTORIAL HepG2 Assay for human Pregnane X Receptor Element (PXRE) (AID 2282957). The note with it: HepG2 Attagene CIS-FACTORIAL PXRE reporter, mRNA; actives raise or lower the signal. An outline of the steps:
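Fluorescent capillary electrophoresis of amplified reporter cDNA gave the signal, collected 24 h after dosing HepG2 cells that held transfected cis-element reporter constructs.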

Paired box protein Pax-6 (Homo sapiens), sequence (P26367 whole entry, looked up): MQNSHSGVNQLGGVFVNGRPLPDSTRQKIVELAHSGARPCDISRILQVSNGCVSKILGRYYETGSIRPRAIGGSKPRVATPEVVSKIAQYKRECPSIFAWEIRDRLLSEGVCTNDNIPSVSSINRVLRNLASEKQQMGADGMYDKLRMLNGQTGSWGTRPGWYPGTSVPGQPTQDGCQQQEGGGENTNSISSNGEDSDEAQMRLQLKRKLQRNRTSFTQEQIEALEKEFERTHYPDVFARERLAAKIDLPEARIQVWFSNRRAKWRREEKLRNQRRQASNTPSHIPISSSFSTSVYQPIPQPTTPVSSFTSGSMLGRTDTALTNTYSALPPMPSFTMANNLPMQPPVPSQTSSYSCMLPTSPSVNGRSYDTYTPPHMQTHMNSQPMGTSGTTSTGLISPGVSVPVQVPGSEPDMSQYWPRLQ
CCAAT/enhancer-binding protein beta (Homo sapiens), sequence (P17676 whole entry, looked up): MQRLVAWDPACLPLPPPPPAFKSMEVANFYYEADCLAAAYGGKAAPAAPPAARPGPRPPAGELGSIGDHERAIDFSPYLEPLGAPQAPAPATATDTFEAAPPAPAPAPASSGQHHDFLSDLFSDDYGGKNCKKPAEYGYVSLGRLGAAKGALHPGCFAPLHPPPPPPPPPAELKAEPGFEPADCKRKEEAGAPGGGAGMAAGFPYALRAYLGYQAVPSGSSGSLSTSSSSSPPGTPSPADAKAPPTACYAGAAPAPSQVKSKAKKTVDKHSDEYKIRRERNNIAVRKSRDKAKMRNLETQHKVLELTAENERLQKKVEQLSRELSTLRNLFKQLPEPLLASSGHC
Transcription factor E2F1 (Homo sapiens), sequence (Q01094 whole entry, looked up): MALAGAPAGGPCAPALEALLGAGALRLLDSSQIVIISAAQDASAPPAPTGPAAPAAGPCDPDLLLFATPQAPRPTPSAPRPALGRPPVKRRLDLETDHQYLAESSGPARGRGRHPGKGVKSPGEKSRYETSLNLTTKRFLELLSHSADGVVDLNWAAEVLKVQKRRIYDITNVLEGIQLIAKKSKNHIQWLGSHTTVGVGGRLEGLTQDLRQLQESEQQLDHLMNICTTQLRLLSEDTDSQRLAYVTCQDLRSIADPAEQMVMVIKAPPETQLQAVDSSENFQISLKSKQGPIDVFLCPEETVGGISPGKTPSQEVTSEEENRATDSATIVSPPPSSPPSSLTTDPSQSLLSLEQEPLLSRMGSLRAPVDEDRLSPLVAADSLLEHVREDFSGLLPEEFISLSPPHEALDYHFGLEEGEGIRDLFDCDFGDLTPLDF

`CCCCCCCC#N`: the call in test [1], in [2], in test [3], in test [4], in [5] and in test [6] was inactive. Further, the compound was called inactive in test [7], in [8], in test [9], in [10], in test [11] and in test [12]. Besides, the call in test [13], in [14], in test [15], in test [16], in test [17] and in test [18] was inactive. Besides, the call in test [19] and in test [20] was inactive.

As to `CCOC(=O)CC(=O)OCC`, the result in test [1], in test [2], in test [3], in test [4], in [5] and in [6] was inactive. For the same compound, the call in test [7], in test [8], in test [9], in [10], in [11] and in [12] was inactive. Also, the result in [13], in [14], in [15], in test [16], in [17] and in test [18] was inactive. The compound was called inactive in test [19] and in test [20].

A word on the AC50: it is the midpoint of the concentration-response curve, whichever way the signal moves. Turning to `CCCCC(CC)COC(=O)CS` (stereo not given), the result in [1], in [2], in test [3], in test [4], in [5] and in [6] was inactive. The outcome in test [7], in test [8], in test [9], in test [10], in test [11] and in test [12] was inactive. The outcome in test [13], in [14], in test [15], in test [16], in test [17] and in [18] was inactive. Moreover, the outcome in test [19] was inactive. The AC50 in test [20] was 13.1 µM (active).
